Experimental findings from ChEMBL document CHEMBL2218924, “A broad activity screen in support of a chemogenomic map for kinase signalling research and drug discovery” (Biochem J, 2013) are described below.

Experiment [1] has as its target T1, Dual specificity mitogen-activated protein kinase kinase 6 (Homo sapiens) (UniProt P52564).
T1 sequence (whole entry): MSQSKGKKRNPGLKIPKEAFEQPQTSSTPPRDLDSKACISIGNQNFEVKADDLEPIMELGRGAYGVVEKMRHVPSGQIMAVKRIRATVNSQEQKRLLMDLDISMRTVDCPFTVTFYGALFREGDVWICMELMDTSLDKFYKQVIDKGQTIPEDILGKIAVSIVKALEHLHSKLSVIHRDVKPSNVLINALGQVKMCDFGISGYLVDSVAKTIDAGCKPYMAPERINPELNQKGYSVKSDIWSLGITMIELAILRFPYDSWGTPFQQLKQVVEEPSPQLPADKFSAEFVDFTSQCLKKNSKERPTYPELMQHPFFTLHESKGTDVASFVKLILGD
The note with it: at 1 µM.

Experiment [2] deals with T1, Dual specificity mitogen-activated protein kinase kinase 6 (Homo sapiens). The note with it: at 10 µM.
Experiment [3] concerns the target T2, Dual specificity mitogen-activated protein kinase kinase 7 (Homo sapiens) (UniProt O14733).
T2 sequence (whole entry): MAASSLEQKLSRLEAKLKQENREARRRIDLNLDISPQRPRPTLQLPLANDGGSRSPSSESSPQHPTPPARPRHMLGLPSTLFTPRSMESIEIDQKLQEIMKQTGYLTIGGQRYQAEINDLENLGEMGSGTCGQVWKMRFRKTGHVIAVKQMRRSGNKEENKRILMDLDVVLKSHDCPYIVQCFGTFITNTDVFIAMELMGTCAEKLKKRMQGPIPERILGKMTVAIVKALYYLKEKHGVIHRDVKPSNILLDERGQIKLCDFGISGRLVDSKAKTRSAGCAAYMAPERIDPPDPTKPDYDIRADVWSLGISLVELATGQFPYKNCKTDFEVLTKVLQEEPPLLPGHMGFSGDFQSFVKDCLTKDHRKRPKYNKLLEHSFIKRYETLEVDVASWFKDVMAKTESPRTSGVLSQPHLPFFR
Particulars: at 1 µM.

In experiment [4] the target is T2, Dual specificity mitogen-activated protein kinase kinase 7 (Homo sapiens). Particulars: at 10 µM.
In experiment [5] the target is Myosin light chain kinase, smooth muscle (Homo sapiens) (UniProt Q15746). Particulars: at 1 µM.
The target is the same in experiment [6]. The note with it: at 10 µM.
The target in experiment [7] is Mitogen-activated protein kinase kinase kinase 9 (Homo sapiens) (UniProt P80192). The note with it: at 1 µM.
Experiment [8] has the same target. The note with it: at 10 µM.
The target in experiment [9] is Serine/threonine-protein kinase MRCK alpha (Homo sapiens) (UniProt Q5VT25). Particulars: at 1 µM.
For experiment [10] the target is unchanged. The note with it: at 10 µM.
Experiment [11] addresses Serine/threonine-protein kinase MRCK beta (Homo sapiens) (UniProt Q9Y5S2). The note with it: at 1 µM.
Experiment [12] has the same target. Particulars: at 10 µM.
In experiment [13] the target is Ribosomal protein S6 kinase alpha-5 (Homo sapiens) (UniProt O75582). Particulars: at 1 µM.
For experiment [14] the target is unchanged. Particulars: at 10 µM.
The target in experiment [15] is Ribosomal protein S6 kinase alpha-4 (Homo sapiens) (UniProt O75676). The note with it: at 1 µM.
Experiment [16] has the same target. Particulars: at 10 µM.
In experiment [17] the target is SRSF protein kinase 3 (Homo sapiens) (UniProt Q9UPE1). The note with it: at 1 µM.
Experiment [18] shares this target. Particulars: at 10 µM.
For experiment [19], the target named is T3, Serine/threonine-protein kinase 4 (Homo sapiens) (UniProt Q13043).
T3 sequence (whole entry): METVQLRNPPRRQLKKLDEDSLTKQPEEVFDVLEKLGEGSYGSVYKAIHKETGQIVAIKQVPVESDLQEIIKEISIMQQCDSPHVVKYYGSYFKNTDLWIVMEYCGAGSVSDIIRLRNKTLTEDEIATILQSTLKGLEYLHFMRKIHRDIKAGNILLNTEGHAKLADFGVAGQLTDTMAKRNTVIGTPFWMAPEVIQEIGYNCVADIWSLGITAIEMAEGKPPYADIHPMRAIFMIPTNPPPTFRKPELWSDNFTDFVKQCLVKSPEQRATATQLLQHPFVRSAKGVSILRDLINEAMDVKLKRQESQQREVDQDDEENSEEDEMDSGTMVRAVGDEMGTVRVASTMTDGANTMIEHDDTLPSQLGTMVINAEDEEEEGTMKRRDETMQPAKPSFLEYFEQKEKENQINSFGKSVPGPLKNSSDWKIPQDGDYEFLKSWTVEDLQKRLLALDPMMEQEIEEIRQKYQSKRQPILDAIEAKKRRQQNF
Particulars: at 1 µM.

For experiment [20], the target named is T3, Serine/threonine-protein kinase 4 (Homo sapiens). Particulars: at 10 µM.

Chain of Ribosomal protein S6 kinase alpha-4 (Homo sapiens) (O75676 whole entry, looked up): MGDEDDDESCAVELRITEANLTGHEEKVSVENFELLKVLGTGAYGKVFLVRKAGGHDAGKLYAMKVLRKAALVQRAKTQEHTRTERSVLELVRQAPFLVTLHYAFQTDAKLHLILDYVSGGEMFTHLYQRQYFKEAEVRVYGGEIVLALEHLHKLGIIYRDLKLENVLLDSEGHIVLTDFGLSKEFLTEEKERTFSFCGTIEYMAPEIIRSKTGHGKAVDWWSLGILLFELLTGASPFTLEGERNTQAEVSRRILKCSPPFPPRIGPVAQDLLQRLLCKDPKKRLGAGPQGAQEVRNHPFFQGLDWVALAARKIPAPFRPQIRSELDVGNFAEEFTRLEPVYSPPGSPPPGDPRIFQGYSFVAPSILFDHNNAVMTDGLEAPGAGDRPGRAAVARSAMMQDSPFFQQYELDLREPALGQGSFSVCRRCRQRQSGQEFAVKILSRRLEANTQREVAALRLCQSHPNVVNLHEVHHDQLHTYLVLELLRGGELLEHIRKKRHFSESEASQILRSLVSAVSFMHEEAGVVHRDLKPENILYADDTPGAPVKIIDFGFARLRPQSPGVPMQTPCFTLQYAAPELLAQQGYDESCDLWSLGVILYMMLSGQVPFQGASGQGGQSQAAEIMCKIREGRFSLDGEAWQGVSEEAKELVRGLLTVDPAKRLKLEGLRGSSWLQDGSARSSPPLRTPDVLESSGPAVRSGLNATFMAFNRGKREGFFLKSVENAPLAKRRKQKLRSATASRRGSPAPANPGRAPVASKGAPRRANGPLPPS
Chain of Mitogen-activated protein kinase kinase kinase 9 (Homo sapiens) (P80192 whole entry, looked up): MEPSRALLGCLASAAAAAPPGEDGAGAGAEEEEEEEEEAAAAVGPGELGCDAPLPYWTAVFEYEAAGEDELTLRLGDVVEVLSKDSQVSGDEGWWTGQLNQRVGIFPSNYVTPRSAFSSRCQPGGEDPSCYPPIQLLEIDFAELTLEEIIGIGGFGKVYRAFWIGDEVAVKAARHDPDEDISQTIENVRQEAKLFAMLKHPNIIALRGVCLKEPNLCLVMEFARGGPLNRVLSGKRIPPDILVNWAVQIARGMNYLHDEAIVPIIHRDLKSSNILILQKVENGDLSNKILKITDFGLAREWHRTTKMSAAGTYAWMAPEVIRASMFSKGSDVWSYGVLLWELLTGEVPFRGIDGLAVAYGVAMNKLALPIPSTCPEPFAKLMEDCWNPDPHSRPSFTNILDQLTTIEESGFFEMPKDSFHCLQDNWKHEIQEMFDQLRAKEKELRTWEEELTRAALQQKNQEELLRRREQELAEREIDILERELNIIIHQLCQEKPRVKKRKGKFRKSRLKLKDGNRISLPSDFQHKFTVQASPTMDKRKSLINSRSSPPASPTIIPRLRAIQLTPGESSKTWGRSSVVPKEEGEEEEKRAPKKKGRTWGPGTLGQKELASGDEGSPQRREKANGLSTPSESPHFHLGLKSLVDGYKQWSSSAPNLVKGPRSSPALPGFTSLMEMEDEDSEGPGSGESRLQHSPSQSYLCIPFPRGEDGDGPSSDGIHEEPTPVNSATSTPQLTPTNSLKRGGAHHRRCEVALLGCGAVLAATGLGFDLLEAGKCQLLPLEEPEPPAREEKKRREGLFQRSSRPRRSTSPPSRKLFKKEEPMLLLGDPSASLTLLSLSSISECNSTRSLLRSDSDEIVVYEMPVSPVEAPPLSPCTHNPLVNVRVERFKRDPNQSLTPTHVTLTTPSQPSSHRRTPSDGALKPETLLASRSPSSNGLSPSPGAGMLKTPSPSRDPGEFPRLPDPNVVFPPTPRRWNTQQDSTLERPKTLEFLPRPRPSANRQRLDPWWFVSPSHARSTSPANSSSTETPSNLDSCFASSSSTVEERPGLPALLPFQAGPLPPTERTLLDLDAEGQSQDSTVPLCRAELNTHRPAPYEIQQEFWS
Chain of Myosin light chain kinase, smooth muscle (Homo sapiens) (Q15746 whole entry): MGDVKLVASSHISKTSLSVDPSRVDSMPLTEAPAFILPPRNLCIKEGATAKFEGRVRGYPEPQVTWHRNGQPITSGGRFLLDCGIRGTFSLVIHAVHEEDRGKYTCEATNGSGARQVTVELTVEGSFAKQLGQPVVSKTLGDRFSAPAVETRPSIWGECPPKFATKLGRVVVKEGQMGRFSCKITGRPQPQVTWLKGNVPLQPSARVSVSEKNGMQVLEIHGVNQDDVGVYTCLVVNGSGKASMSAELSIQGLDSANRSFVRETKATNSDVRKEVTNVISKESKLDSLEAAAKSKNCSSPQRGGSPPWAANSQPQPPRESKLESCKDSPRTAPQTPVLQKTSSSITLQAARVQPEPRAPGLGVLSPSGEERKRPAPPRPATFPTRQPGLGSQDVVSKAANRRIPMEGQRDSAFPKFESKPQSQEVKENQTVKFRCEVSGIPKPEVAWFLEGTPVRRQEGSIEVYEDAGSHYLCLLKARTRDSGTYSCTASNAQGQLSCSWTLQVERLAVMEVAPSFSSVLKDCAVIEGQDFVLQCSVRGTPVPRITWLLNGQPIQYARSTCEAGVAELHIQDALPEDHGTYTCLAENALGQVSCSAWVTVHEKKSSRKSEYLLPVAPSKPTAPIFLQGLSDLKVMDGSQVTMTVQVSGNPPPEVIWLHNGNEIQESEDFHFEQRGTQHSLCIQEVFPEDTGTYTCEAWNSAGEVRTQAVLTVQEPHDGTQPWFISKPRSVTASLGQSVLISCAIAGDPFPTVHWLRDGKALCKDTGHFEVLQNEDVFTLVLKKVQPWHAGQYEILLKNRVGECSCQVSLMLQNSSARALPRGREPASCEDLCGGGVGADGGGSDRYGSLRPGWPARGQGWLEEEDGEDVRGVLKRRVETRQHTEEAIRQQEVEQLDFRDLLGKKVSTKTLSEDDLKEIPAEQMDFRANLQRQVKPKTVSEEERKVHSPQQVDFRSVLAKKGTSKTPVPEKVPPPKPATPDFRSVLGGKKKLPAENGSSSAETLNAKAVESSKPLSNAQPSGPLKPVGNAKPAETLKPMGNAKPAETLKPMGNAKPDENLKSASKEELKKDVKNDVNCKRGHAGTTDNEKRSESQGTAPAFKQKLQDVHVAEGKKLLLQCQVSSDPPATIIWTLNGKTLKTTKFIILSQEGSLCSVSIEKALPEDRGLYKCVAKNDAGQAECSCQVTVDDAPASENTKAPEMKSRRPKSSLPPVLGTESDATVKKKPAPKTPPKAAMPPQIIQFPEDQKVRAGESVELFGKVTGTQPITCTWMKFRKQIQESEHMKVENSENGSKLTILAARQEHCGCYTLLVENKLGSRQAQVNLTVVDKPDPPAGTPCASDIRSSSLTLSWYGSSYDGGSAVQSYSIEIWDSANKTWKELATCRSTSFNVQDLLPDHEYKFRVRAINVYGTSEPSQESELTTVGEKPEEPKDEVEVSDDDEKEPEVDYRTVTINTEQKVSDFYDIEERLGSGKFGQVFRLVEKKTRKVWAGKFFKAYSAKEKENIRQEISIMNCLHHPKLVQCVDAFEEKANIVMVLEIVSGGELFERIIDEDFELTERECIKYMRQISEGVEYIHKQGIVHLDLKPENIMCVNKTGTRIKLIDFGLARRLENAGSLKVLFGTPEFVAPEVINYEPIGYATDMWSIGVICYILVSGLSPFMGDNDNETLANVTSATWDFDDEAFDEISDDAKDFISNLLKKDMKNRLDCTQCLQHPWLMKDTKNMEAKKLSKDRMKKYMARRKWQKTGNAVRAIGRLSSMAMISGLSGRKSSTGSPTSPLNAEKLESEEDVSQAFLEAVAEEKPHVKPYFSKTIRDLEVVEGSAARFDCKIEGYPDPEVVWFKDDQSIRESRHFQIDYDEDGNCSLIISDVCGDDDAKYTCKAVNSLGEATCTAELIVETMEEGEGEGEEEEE
Chain of Ribosomal protein S6 kinase alpha-5 (Homo sapiens) (O75582 whole entry, looked up): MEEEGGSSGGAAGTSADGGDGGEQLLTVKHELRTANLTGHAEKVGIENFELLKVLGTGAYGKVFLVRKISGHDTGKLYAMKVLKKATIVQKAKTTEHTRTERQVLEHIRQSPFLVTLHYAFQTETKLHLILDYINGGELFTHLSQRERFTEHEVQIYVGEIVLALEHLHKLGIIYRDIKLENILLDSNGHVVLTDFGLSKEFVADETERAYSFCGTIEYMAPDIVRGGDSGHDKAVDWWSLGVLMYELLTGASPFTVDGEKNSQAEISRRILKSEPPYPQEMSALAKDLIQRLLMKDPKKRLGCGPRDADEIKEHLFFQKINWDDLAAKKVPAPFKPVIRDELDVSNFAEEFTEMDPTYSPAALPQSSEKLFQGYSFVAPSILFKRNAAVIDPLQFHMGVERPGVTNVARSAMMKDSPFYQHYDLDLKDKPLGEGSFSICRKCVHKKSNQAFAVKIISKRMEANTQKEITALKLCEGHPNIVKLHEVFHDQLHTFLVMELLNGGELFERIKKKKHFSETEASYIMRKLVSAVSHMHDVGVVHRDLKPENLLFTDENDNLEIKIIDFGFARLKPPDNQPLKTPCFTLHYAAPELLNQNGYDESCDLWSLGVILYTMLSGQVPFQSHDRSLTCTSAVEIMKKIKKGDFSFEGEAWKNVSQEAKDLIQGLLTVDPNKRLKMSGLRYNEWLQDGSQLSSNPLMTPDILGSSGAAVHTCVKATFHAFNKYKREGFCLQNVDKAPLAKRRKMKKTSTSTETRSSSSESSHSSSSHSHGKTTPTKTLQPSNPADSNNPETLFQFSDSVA

Take `Nc1nc(Nc2ccc(S(N)(=O)=O)cc2)nn1C(=S)Nc1c(F)cccc1F`: the residual activity in experiment [1] is 26%; in experiment [2], 20%; in experiment [3] it was 65%; in experiment [4] it was 16%; in [5] it was 79%; in experiment [6], 29%. Further, the residual activity is -1% in experiment [7]; -1% in experiment [8]; 28% in [9]; 24% in [10]; 8% in experiment [11]; 3% in experiment [12]. Further, the residual activity in experiment [13] came out at 81%; in [14] it was 70%; in experiment [15], 19%; in [16], 21%; in experiment [17], 37%; in experiment [18], 12%. For the same molecule, the residual activity is 0% in experiment [19] and -3% in experiment [20].

Take `COc1cc2ncnc(Nc3ccc(O)c(Br)c3)c2cc1OC`: the residual activity in experiment [1] was 88%; in [2], 27%; in [3], 119%; in experiment [4] it was 94%; in [5], 71%; in [6], 37%. For the same molecule, the residual activity in experiment [7] is 45%; in [8] it was 11%; in experiment [9] it was 82%; in [10] it was 84%; in experiment [11], 91%; in [12] it was 71%. Besides, the residual activity stood at 117% in [13]; 108% in experiment [14]; 83% in experiment [15]; 72% in experiment [16]; 95% in experiment [17]; 90% in experiment [18]. Further, the residual activity in [19] turned out to be 81%; in experiment [20], 55%.

For `O=c1c2ccccc2[nH]c(=S)n1CCN1CCC(=C(c2ccc(F)cc2)c2ccc(F)cc2)CC1`, the residual activity in experiment [1] amounted to 107%; in [2], 93%; in experiment [3], 82%; in experiment [4], 90%; in experiment [5], 73%; in experiment [6], 86%. For the same molecule, the residual activity amounted to 92% in experiment [7]; 101% in experiment [8]; 107% in experiment [9]; 103% in experiment [10]; 94% in experiment [11]; 86% in experiment [12]. Also, the residual activity in experiment [13] worked out at 127%; in experiment [14] it was 104%; in experiment [15] it was 110%; in experiment [16], 97%; in experiment [17] it was 103%; in experiment [18] it was 89%. Also, the results for the residual activity in [19] and in [20] were 93% and 101%, respectively.

For the molecule `O=C(Nc1cccc(Nc2cc(Nc3cccc(C(F)(F)F)c3)ncn2)c1)C1CC1`, the residual activity in experiment [1] came to 76%; in experiment [2] it was 66%; in [3] it was 104%; in experiment [4] it was 106%; in [5], 75%; in experiment [6], 81%. Besides, the residual activity stood at 79% in experiment [7]; 36% in experiment [8]; 92% in experiment [9]; 115% in experiment [10]; 86% in experiment [11]; 89% in experiment [12]. In addition, the residual activity in experiment [13] was 124%; in [14] it was 107%; in [15], 96%; in experiment [16] it was 101%; in experiment [17] it was 102%; in experiment [18] it was 25%. Further, the values for the residual activity in experiment [19] and in [20] were 99% and 87%, respectively.

Take `COc1ccc(C(=O)Nc2sc3c(c2C(N)=O)CCCC3)cc1OC`: the residual activity was 80% in experiment [1]; 120% in experiment [2]; 90% in experiment [3]; 73% in experiment [4]; 80% in [5]; 66% in [6]. Further, the residual activity in experiment [7] was 90%; in experiment [8], 96%; in experiment [9], 92%; in experiment [10], 85%; in experiment [11] it was 89%; in experiment [12], 74%. Also, the residual activity in [13] came to 123%; in [14], 88%; in [15], 91%; in [16], 99%; in experiment [17] it was 104%; in experiment [18], 93%. Besides, the residual activity in experiment [19] came out at 92%; in [20], 95%.

On to `CCN(CC)CCCCN1c2ccccc2Oc2ccc(Cl)cc21`, for which the residual activity is 99% in experiment [1]; 119% in experiment [2]; 120% in experiment [3]; 118% in [4]; 79% in [5]; 102% in [6]. Also, the residual activity came to 93% in experiment [7]; 102% in experiment [8]; 133% in [9]; 119% in [10]; 108% in experiment [11]; 99% in experiment [12]. In addition, the residual activity in experiment [13] was determined as 146%; in [14] it was 119%; in [15], 111%; in [16], 116%; in experiment [17], 104%; in [18], 97%. In addition, the residual activity worked out at 106% in experiment [19] and 100% in experiment [20].
